Laboratory results taken from PubChem BioAssay.
Unmarked numbers belong to inactive results. The source made the active and inactive calls.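 How the source made its calls, unless noted: active means luciferase signal above three times the same-plate solvent-only control wells; inactive means the rest.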

Molecular target: NAD(+) hydrolase SARM1 (Homo sapiens) (UniProt Q6SZW1)
Test: blocking NAD cleavage by SARM1 SAM-TIR – cell lysate, NAD-Glo luminescence (AID 1508614;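 active means compound whose remaining NAD level is above about 45 nM, limit read from the data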;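 further: higher remaining NAD means stronger inhibition of SARM1 NADase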)
Settings: SAM-TIR HEK293T lysate NADase, at 1 µM, hits give high values

Chain of NAD(+) hydrolase SARM1 (Homo sapiens) (Q6SZW1 whole entry, looked up): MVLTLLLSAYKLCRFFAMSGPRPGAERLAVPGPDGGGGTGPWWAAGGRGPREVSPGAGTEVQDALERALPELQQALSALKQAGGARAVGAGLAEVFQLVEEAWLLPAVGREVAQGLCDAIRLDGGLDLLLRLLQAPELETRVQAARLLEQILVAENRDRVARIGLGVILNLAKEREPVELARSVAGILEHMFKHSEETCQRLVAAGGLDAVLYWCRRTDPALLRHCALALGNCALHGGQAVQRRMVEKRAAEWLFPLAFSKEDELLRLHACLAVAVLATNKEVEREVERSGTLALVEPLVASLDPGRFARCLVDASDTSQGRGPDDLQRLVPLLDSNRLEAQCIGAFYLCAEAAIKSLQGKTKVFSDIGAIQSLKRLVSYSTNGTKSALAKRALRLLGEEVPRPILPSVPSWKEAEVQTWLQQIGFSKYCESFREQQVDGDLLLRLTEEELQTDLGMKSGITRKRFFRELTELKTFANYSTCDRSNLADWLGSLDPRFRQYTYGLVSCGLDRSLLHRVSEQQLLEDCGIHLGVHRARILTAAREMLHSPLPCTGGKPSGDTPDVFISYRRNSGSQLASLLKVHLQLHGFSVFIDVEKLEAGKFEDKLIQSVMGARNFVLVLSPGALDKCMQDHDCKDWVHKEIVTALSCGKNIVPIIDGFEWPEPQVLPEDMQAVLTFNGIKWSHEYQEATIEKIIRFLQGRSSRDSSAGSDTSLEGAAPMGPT

| Compound | remaining NAD [nM] |
| --- | --- |
| C[C@@H]1C\C=C/C=C/C=C/C=C/[C@H](O[C@@H]2O[C@H](C)[C@@H](O)[C@H](N)[C@@H]2O)C[C@@H]2O[C@](O)(C[C@@H](O)C[C@@H]3O[C@@H]3/C=C\C(=O)O1)C[C@H](O)[C@H]2C(=O)O | 10 |
| C=CC1=C(C)C2=CC3=NC(=C(CC(=O)O)C4=NC(=C(C)C4=C(O)O)C=c4[nH]c(c(C)c4CC)=CC1=N2)C(CCC(=O)O)C3C (stereo not drawn) | 10 |
| CC1(C)S[C@@H]2[C@H](NC(=O)[C@H](C(=O)O)c3ccsc3)C(=O)N2[C@H]1C(=O)O | 10 |
| CC(=O)OCC(=O)[C@@]1(O)[C@@H](C)C[C@H]2[C@@H]3CCC4=CC(=O)C=C[C@]4(C)[C@@]3(F)[C@@H](O)C[C@@]21C | 10 |
| C[C@]12C=CC(=O)C=C1CC[C@@H]1[C@@H]2[C@@H](O)C[C@@]2(C)[C@H]1CC[C@]2(O)C(=O)COP(=O)(O)O | 10 |
| CC1(C)S[C@@H]2[C@H](N3C(=O)[C@@H](c4ccccc4)NC3(C)C)C(=O)N2[C@H]1C(=O)O | 10 |
| CC(=O)[C@H]1CC[C@H]2[C@@H]3CC=C4C[C@@H](OC(=O)CCC(=O)O)CC[C@]4(C)[C@H]3CC[C@]12C | 10 |
| CC(=O)[C@@]12O[C@](C)(c3ccccc3)O[C@@H]1C[C@H]1[C@@H]3CCC4=CC(=O)CC[C@]4(C)[C@H]3CC[C@@]12C | 10 |
| O=C(O)C1=C(CSc2nnnn2CS(=O)(=O)O)CS[C@@H]2[C@H](NC(=O)[C@H](O)c3ccccc3)C(=O)N12 | 10 |
| C[C@@H]1O[C@@H]1P(=O)(O)O | 10 |

Molecular target: Mitogen-activated protein kinase 7 (Homo sapiens) (UniProt Q13164)
Sequence (Q13164 whole entry, looked up, the tested form may be a part): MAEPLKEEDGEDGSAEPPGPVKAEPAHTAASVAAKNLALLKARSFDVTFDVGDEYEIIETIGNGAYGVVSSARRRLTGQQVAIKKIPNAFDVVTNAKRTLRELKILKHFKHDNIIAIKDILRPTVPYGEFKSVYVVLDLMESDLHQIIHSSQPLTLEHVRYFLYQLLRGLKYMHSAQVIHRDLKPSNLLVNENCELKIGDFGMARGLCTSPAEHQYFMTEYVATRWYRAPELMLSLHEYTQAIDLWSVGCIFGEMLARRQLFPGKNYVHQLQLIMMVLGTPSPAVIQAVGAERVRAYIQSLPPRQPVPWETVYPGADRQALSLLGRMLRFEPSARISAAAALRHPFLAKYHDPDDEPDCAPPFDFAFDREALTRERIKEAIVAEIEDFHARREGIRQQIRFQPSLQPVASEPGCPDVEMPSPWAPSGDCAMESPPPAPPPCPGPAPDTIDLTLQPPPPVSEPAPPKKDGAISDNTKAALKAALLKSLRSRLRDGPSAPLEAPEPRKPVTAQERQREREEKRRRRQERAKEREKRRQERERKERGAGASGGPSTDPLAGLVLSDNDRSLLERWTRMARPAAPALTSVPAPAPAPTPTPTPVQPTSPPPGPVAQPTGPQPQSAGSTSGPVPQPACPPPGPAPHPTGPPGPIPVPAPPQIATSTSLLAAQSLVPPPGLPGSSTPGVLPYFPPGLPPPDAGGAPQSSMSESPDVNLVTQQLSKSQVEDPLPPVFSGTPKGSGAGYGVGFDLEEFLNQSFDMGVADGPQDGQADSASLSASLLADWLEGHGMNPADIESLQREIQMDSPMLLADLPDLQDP
Test: Gal4-ERK5 driven luciferase induction – cell-based, HTS, primary screen (AID 1508626);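 further: luciferase driven by Gal4-ERK5 fusion binding five Gal4 sites before minimal TATA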
Settings: HeLa Gal4-ERK5 transactivation, 18 h, at 5 µM, hits give high values

| Compound | luciferase signal |
| --- | --- |
| Cn1nnnc1SCC1=C(C(=O)O)N2C(=O)[C@@H](NC(=O)[C@H](OC=O)c3ccccc3)[C@H]2SC1 | 16 AU |
| CN[C@@H]1[C@@H](O)[C@@H](O[C@@H]2[C@@H](O)[C@H](O[C@H]3OC(CN)=CC[C@H]3N)[C@@H](N)C[C@H]2N)OC[C@]1(C)O | 48 AU |
| CO[C@H]1C[C@@H]2CC[C@@H](C)[C@@](O)(O2)C(=O)C(=O)N2CCCC[C@H]2C(=O)O[C@H]([C@H](C)C[C@@H]2CC[C@@H](O)[C@H](OC)C2)CC(=O)[C@H](C)/C=C(\C)[C@@H](O)[C@@H](OC)C(=O)[C@H](C)C[C@H](C)\C=C/C=C/C=C/1C | 64 AU |
| C[C@H]1C[C@@H]2[C@H]([C@@H](O)C[C@@]3(C)[C@H]2CC[C@]3(O)C(=O)COC(=O)CCC(=O)O)[C@@]2(C)C=CC(=O)C=C12 | 72 AU |
| COc1cc(-c2cc(=O)c3c(O)c(OC)c(OC)c(OC)c3o2)cc(OC)c1OC | 40 AU |
| CC(=O)OCC(=O)[C@H]1CC[C@H]2[C@@H]3CC=C4C[C@@H](O)CC[C@]4(C)[C@H]3CC[C@]12C | 256 AU (active) |
| CC[C@H]1OC(=O)C[C@@H](O)[C@H](C)[C@@H](O[C@@H]2O[C@H](C)[C@@H](O)[C@H](N(C)C)[C@H]2O)[C@@H](CCN2C[C@H](C)C[C@H](C)C2)C[C@@H](C)C(=O)/C=C/C(C)=C/[C@@H]1CO[C@@H]1O[C@H](C)[C@@H](O)[C@@H](OC)[C@H]1OC | 36 AU |
| CC(C)CCC[C@@H](C)[C@H]1CC[C@H]2[C@@H]3CC(=O)[C@H]4C[C@@H](O)CC[C@]4(C)[C@H]3CC[C@]12C | 216 AU (active) |
| CCN[C@@H]1C[C@H](N)[C@@H](O[C@H]2OC(CN)=CC[C@H]2N)[C@H](O)[C@H]1O[C@H]1OC[C@](C)(O)[C@H](NC)[C@H]1O | 56 AU |
| OC[C@@H](O)C(O)[C@@H](O)CO (stereo partly drawn) | 88 AU |
| COc1cc2c(cc1OC)C1Cc3ccc(OC)c(OC)c3CN1CC2 (stereo not drawn) | 52 AU |
| CC1(C)CC2C1CC[C@]1(C)CCC3C(C(=O)O)CC(=O)O[C@@]32C1 (stereo partly drawn) | 56 AU |
| COC(=O)C[C@H]1C(C)(C)C(=O)[C@@H]2CC3=C(CC[C@]4(C)C3=CC(=O)O[C@H]4c3ccoc3)[C@@]1(C)C2=O | 24 AU |
| CN[C@@H]1[C@H](O[C@H]2[C@H](O[C@H]3[C@H](O)[C@@H](O)[C@H](N=C(N)N)[C@@H](O)[C@@H]3N=C(N)N)O[C@@H](C)[C@]2(O)C=O)O[C@@H](CO)[C@H](O)[C@H]1O | 80 AU |
| C[C@@H]1C\C=C/C=C/C=C/C=C/[C@H](O[C@@H]2O[C@H](C)[C@@H](O)[C@H](N)[C@@H]2O)C[C@@H]2O[C@](O)(C[C@@H](O)C[C@@H]3O[C@@H]3/C=C\C(=O)O1)C[C@H](O)[C@H]2C(=O)O | 292 AU |
| CC1(C)S[C@@H]2[C@H](NC(=O)[C@H](C(=O)O)c3ccsc3)C(=O)N2[C@H]1C(=O)O | 44 AU |
| CC(=O)OCC(=O)[C@@]1(O)[C@@H](C)C[C@H]2[C@@H]3CCC4=CC(=O)C=C[C@]4(C)[C@@]3(F)[C@@H](O)C[C@@]21C | 132 AU |
| CO/N=C(/C(=O)N[C@@H]1C(=O)N2C(C(=O)OC(C)OC(C)=O)=C(COC(N)=O)CS[C@H]12)c1ccco1 (stereo partly drawn) | 120 AU |
| C[C@]12C=CC(=O)C=C1CC[C@@H]1[C@@H]2[C@@H](O)C[C@@]2(C)[C@H]1CC[C@]2(O)C(=O)COP(=O)(O)O | 96 AU |

| Compound | luciferase signal |
| --- | --- |
| CC(C)CCC[C@@H](C)[C@H]1CC[C@H]2[C@@H]3C(=O)C=C4C[C@@H](O)CC[C@]4(C)[C@H]3CC[C@]12C | 80 AU |
| CC(=O)OC1C[C@@]2(C)C(CC[C@@H]2C(C)=O)C2CCC3=CC(=O)CC[C@]3(C)C12 (stereo partly drawn) | 108 AU |
| CC1(C)S[C@@H]2[C@H](N3C(=O)[C@@H](c4ccccc4)NC3(C)C)C(=O)N2[C@H]1C(=O)O | 40 AU |
| Cc1cccc2c3c(ccc12)C1=C(C(=O)C3=O)[C@@H](C)CO1 | 156 AU |
| CO/N=C(/C(=O)N[C@@H]1C(=O)N2C(C(=O)OCOC(=O)C(C)(C)C)=C(/C=C\c3scnc3C)CS[C@H]12)c1csc(N)n1 | 132 AU |
| CC(=O)[C@H]1CC[C@H]2[C@@H]3CC=C4C[C@@H](OC(=O)CCC(=O)O)CC[C@]4(C)[C@H]3CC[C@]12C | 52 AU |
| CNS(=O)(=O)c1ccc(NC(=O)c2ccccc2C(=O)O)cc1 | 28 AU |
| C=C1CC[C@@]2(OC1)O[C@H]1C[C@H]3[C@@H]4CC=C5C[C@@H](O)C[C@@H](O)[C@]5(C)[C@H]4CC[C@]3(C)[C@H]1[C@@H]2C | 84 AU |
| CC(=O)O[C@H]1CC[C@@]2(C)C(=CC[C@H]3[C@@H]4CC[C@H]([C@H](C)CCCC(C)C)[C@@]4(C)CC[C@@H]32)C1 | 56 AU |
| OC[C@H]1O[C@H]([S-])[C@H](O)[C@@H](O)[C@@H]1O.[Au+] | 68 AU |
| NC(=O)CCCCC(S)CCS (stereo not drawn) | 32 AU |
| C[C@@]12CCc3occc3[C@H]1CC[C@@]13C[C@@H](CC[C@H]12)[C@@](O)(CO)C3 | 40 AU |
| O=C(O)/C=C/c1ccccc1 | 52 AU |
| CC(=O)[C@@]12O[C@](C)(c3ccccc3)O[C@@H]1C[C@H]1[C@@H]3CCC4=CC(=O)CC[C@]4(C)[C@H]3CC[C@@]12C | 76 AU |
| O=c1c(O)c(-c2ccccc2)oc2cccc(O)c12 | 60 AU |
| O=C(O)C1=C(CSc2nnnn2CS(=O)(=O)O)CS[C@@H]2[C@H](NC(=O)[C@H](O)c3ccccc3)C(=O)N12 | 84 AU |
| C[C@@H]1O[C@@H]1P(=O)(O)O | 76 AU |
| CC1(C)CC[C@]2(C(=O)O)CC[C@]3(C)C(=CC[C@@H]4[C@@]5(C)CC[C@H](O)C(C)(C)[C@@H]5[C@H](O)C[C@]43C)[C@@H]2C1 | 84 AU |
| O=c1c(O)c(-c2ccc(O)c(O)c2)oc2c(O[C@@H]3O[C@H](CO)[C@@H](O)[C@H](O)[C@H]3O)c(O)cc(O)c12 | 36 AU |
